Screens as filed in PubChem.
Shown are actives, neighbours in structure and some others; about 1.1% of the full set was active somewhere.
rTrxR1 inhibitor – qHTS Assay for Inhibitors of Mammalian Selenoprotein Thioredoxin Reductase 1 (TrxR1): qHTS. Thioredoxin reductase 1, cytoplasmic (Rattus norvegicus), O89049. recombinant rTrxR1, NADPH fluorescence consumption, selenite substrate. Potency, µM (highest dose often 114 µM), without a hit: at the top dose activity change, negative = inhibition, most hits filed as inhibitors. 1% of 390,000 active; note: nearly all actives have a fitted effect of over 65% in size
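Rat TrxR1 (90 nM in the dispensed reagent) was pre-reduced with 400 uM NADPH for 5 min at room temperature, then incubated with compound for 15 min. After 400 uM selenite was added, NADPH fluorescence (Ex 340/Em 450 nm) was followed for 8 min.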
mIDH1 inhibitor – qHTS for Inhibitors of mutant isocitrate dehydrogenase 1 (IDH1): qHTS; IDH1-R132H enzyme, NADPH consumption, diaphorase/resazurin fluorescence; Potency, µM (top dose mostly 76.6 µM), for the others: at the top dose activity change, negative = inhibition, most hits filed as inhibitors; 0.093% of 390,000 active; AID 602179, 2012; note: nearly all actives have a fitted effect of over 65% in size
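IDH1-R132H (0.5 ug/mL) preincubated 30 min with compound, then NADPH (0.016 mM) and alpha-KG (2 mM) added; 80 min at RT, pH 7.5. Remaining NADPH coupled via diaphorase/resazurin to fluorescence (540/590 nm); concentration-response curves normalized to no-enzyme control.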
TrxR1 substrate – qHTS Assay for Substrates of Mammalian Selenoprotein Thioredoxin Reductase 1 (TrxR1): qHTS; 0.01% of 390,000 active; Thioredoxin reductase 1, cytoplasmic (Rattus norvegicus), O89049; purified TrxR1 substrate turnover, NADPH consumption readout; AID 588456, 2011; Potency, µM (doses to about 114 µM), for the others: at the highest dose activity change, negative = substrate turnover; note: nearly all actives have a fitted effect of over 50% in size
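Rat TrxR1, dispensed at 90 nM, was prereduced with 400 uM NADPH (final) for 5 min at ~22 deg C, then incubated with compound 15 min before 400 uM selenite. A first-read NADPH fluorescence drop versus no-compound background flagged substrates.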
RGS4 inhibitor – Inhibitors of Regulator of G Protein Signaling (RGS) 4: qHTS; Potency, µM (series often up to 114 µM), for the others: at the top dose activity change, negative = inhibition, most hits filed as inhibitors; Regulator of G-protein signaling 4 (Homo sapiens), P49798; AID 504845, 2011; 0.039% of 390,000 active; Transcreener GDP fluorescence polarization, RGS4-accelerated GTP hydrolysis; note: nearly all actives have a fitted effect of over 75% in size
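MLSMR compounds (23 nl, pin-transferred) preincubated 10 min at room temperature with a 500nM (2x) first reagent, then RGS4 at 900nM (2x) plus Transcreener GDP mix added; fluorescence polarization (620/688 nm) read before and after 90 min at 30 °C.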
Eya2 phos inh – qHTS Assay for Inhibitors of the Phosphatase Activity of Eya2; Protein phosphatase EYA2 (Homo sapiens), O00167; recombinant Eya2, OMFP fluorescence dephosphorylation (OMFP is methylfluorescein phosphate); Potency, µM (top dose mostly 76.9 µM), for the others: at the highest dose activity, negative = inhibition, hits mostly inhibitors; 0.006% of 330,000 active
Target sequence (O00167 whole entry, looked up): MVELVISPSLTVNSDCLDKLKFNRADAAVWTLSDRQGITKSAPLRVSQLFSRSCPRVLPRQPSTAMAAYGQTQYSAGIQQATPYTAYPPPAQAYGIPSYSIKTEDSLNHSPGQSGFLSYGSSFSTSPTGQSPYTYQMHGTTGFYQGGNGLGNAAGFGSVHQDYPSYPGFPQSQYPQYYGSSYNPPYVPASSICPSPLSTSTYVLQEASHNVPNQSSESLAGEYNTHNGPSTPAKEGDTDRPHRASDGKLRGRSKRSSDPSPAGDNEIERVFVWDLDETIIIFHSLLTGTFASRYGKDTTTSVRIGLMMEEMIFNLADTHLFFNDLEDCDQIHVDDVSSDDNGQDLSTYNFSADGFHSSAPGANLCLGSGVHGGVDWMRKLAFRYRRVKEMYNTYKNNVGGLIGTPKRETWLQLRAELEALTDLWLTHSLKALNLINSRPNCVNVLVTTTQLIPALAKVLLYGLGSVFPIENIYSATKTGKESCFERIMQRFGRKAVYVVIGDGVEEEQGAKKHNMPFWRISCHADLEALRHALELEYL
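Eya2 (0.2 uM) preincubated 10 min at ambient with compound, then OMFP substrate added at 50 uM; 10 min reaction in 50 mM HEPES pH 7.5, 50 mM NaCl, 5 uM MgCl2, 0.05% BSA, 1 mM DTT. Fluorescence read at Ex 485/Em 525 nm.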
The depositor's hits bear a star; ? = inconclusive; . = no result given; [ ] = another dose, or the depositor's remark. Calls come from the whole dose curve; as a rule, active = well fitted curve in the direction sought with a large enough effect; inconclusive = small, poorly fitted or top-dose-only effect, or another doubt; inactive = no such curve, though single readings can be large; an effect the other way counts as inactive or inconclusive. % is set by controls: 0 for no effect and ±100 for the full control effect; potency is the fitted concentration of half-maximal effect.

SMILES | rTrxR1 inhibitor | mIDH1 inhibitor | TrxR1 substrate | RGS4 inhibitor | Eya2 phos inh
O=C(CSc1nnc(CNC(=O)c2c(F)cccc2F)o1)c1ccc(Cl)cc1 | . | 7% | . | . | .
CC(=O)Nc1ccc(NC(=S)NC(=O)/C=C/c2ccco2)cc1 | 40µM* | 0% | 2% | ? | -4%
CCCCN(C)CCNC(=O)c1cc2cc3ccc(OC)cc3nc2o1 | 45µM* | -3% | 606% | -23% | -3%
COc1ccc(NC(=S)Nc2ncccc2C)cc1OC | 3%[57.1 µM] | -1% | 3%[57.1 µM] | 4% | 1%
NS(=O)(=O)c1ccc(NCc2c(F)cccc2Cl)cc1 | -1% | 10% | -3% | -16% | 4%
Cc1ccc(CS(=O)Cc2ccc(C(=O)NC3CCCC(C)C3C)o2)cc1 (stereo unspecified) | 45µM* | 3% | 8% | -14% | -10%
CCCCCCN1C[C@@H](n2cc(-c3ccc(F)cc3)nn2)[C@H](O)C[C@@H]1c1ccc(OC)cc1 | . | 3% | . | . | .
CCOc1ccc(C(=O)N2CCCCC2CCN2CCOCC2)cc1 (stereo unspecified) | 1% | -15% | -4% | 20% | .
CCc1nnc2c(NCc3ccccc3)nc3ccccc3n12 | 14% | 32% | 6% | 12% | .
C=CCNc1nnc(SC2CC(=O)N(c3ccc(OCCC)cc3)C2=O)s1 (stereo unspecified) | 7.1µM* | 19% | -7% | -38% | -14%
COC(=O)N1C(=O)[C@](c2ccc(OC)cc2)(C(C)C)N1C(=O)OC | ? | 3% | 7% | -11% | 1%
Cc1sc(NC(=O)C(C)C)c(C(=O)Nc2ccccc2)c1C | 9% | -9% | 4% | 9% | -5%
COc1ccc(C2C(C#N)=C(N)N(c3sc4c(c3C#N)CCCC4)C3=C2C(=O)CC(C)(C)C3)cc1 (stereo unspecified) | -15% | -10% | -5% | -3% | -23%
Cc1cccc(NC(=O)CSc2nnc(-c3ccco3)c(-c3ccco3)n2)c1C | 2.8µM* | 2% | -6% | ? | 7%
Cc1ccc(C(=O)Oc2oc(-c3ccco3)nc2C=Nc2ccc(Cl)cc2)cc1 | 1.8µM* | 5% | -2% | -48% | 0%
CCNC(=O)/C(C#N)=C/c1c(N2CCN(C)CC2)nc2c(C)cccn2c1=O | 7%[57.1 µM] | 2% | 15% | 0% | 9%
COc1ccc(OC)c(S(=O)(=O)N2CCCC(C(=O)N3CCOCC3)C2)c1 (stereo unspecified) | 7% | 1% | 1% | 4% | 9%
Cc1noc(C)c1S(=O)(=O)N1CCN(c2ccc([N+](=O)[O-])cc2)CC1 | 9% | -1% | -5% | 5% | 2%
O=C(CCC(=O)N1CCN(c2ccccc2F)CC1)c1ccc(F)cc1 | 16% | 9% | 1% | 36% | 0%
Nc1ncn(C(=S)Nc2ccccc2)n1 | 16µM* | -3% | -6% | ? | .
O=C1ON=C(c2ccccc2)/C1=C/c1ccc(O)c(O)c1 | ? | 2% | 7%[2.29 µM] | ? | 6%
CN1CCCN(S(=O)(=O)c2ccccc2)CC1 | 14%[57.1 µM] | 0% | ? | 5% | 7%
CN1CCN(c2ccc(S(=O)(=O)N3CCCCC3)cc2[N+](=O)[O-])CC1 | 6% | 0% | 4%[57.1 µM] | -8% | 12%
O=c1cc(Br)c(O)c(Br)cc1Br | 3.2µM* | 9% | -3% | ? | .
CCCN(CCC)C1=N/C(=C\c2ccco2)C(=O)N1c1ccccc1 | 25µM* | -3% | -10% | -33% | 3%
COc1ccc(N2C(=O)CC(Sc3nnc(-c4ccccc4)o3)C2=O)cc1 (stereo unspecified) | 40µM* | -2% | 2% | -44% | 19%
O=C(Nc1ccc(C(=O)N2CCC(N3CCCC3)CC2)cc1)c1ccc(Br)o1 | 56µM* | -13% | 2% | 3% | 12%
